Data published in PubChem BioAssay (NCI).
About 83,000 compounds went through this panel and 20% of them were active in at least one assay; those are over-represented in the sample as a whole.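 96-well plates, one dose, 48 hours. Percent growth reported; active if below 10.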 Values without a mark were called inactive. Activity calls are given as the source filed them.

Legend:
Test in all cases: NCI-60 one-dose screen, 48 h (100 = growth as untreated, 0 = no growth, -100 = all killed)
Details in all cases: 10 µM unless noted
NCI-H23 lung = test system: NCI-H23 lung
NCI-H226 lung = test system: NCI-H226 lung
NCI-H322M lung = test system: NCI-H322M lung
NCI-H460 lung = test system: NCI-H460 lung
HOP-92 NSCLC = test system: HOP-92 NSCLC
NCI-H522 lung = test system: NCI-H522 lung
A549/ATCC NSCLC = test system: A549/ATCC NSCLC
786-0 renal = test system: 786-0 renal
COLO 205 colon = test system: COLO 205 colon
DU-145 prostate = test system: DU-145 prostate
K-562 leukemia = test system: K-562 leukemia
MALME-3M melanoma = test system: MALME-3M melanoma
MDA-MB-231 breast = test system: MDA-MB-231 breast
RXF 393 renal = test system: RXF 393 renal
SF-268 CNS = test system: SF-268 CNS
SF-295 CNS = test system: SF-295 CNS
SF-539 CNS = test system: SF-539 CNS
UACC-257 melanoma = test system: UACC-257 melanoma
M14 melanoma = test system: M14 melanoma
HOP-62 NSCLC = test system: HOP-62 NSCLC

Compound	growth (NCI-H23 lung)	growth (NCI-H226 lung)	growth (NCI-H322M lung)	growth (NCI-H460 lung)	growth (HOP-92 NSCLC)	growth (NCI-H522 lung)	growth (A549/ATCC NSCLC)	growth (786-0 renal)	growth (COLO 205 colon)	growth (DU-145 prostate)	growth (K-562 leukemia)	growth (MALME-3M melanoma)	growth (MDA-MB-231 breast)	growth (RXF 393 renal)	growth (SF-268 CNS)	growth (SF-295 CNS)	growth (SF-539 CNS)	growth (UACC-257 melanoma)	growth (M14 melanoma)	growth (HOP-62 NSCLC)
CCOC(=O)c1ccc2c(c1)nc(-c1ccc(OCc3ccccc3)c(OC)c1)n2-c1cc(C(C)(C)C)[nH]n1	88.1%	91.6%	92.8%	74.9%	93.5%	67.8%	59.3%	98.7%	67.4%	89.9%	55.4%	99.2%	109%	83.6%	88.1%	35.8%	88.2%	101%	95.4%	
COc1cc(Cn2cc3c(c2)-c2oncc2CC3)cc(OC)c1OC	15.7%	17.7%	-2.65% (active)	3.87% (active)	56.4%			12.8%	-67.2% (active)	-11% (active)	12%	56.5%	28.9%	46.1%	18.4%	-3.52% (active)		81.2%	10.7%	42.1%
COc1ccc(/C=C(\C#N)c2cc(OC)c3c(c2)OCO3)cc1	37.5%	26.7%	44%	5.33% (active)	43.6%	-8.84% (active)		20%	-41% (active)	-12.7% (active)	9.08% (active)	54.2%	10.4%	21.4%	26.9%	4.91% (active)	4.3% (active)	84%	12.1%	
COc1cc(-c2nn(-c3cccc(NC(=O)c4ccc(N5CCOCC5)c(C(F)(F)F)c4)c3)cc2-c2ccncc2)ccc1Cl	15.6%	42.5%	54.2%	5.02% (active)	11.5%	0.2% (active)	3.58% (active)	-3.26% (active)	-43.4% (active)	10.9%	1.22% (active)	36.2%	-25.2% (active)	-45.2% (active)	22.5%		-68.9% (active)	24.3%	1.42% (active)	
CN1C(=O)N(C)C2C1NN=c1s/c(=C\c3cccnc3)c(=O)n12 (stereo unspecified)	86%	89.3%	89.1%	83.8%	78.9%	72.2%	84%	96.5%	87%	95.5%	27.7%	71.4%	69.1%	92.4%	84.8%	81.7%	91%	85.2%	61.1%	
Cn1c2ccc(Br)cc2c2c3c(c4c5ccccc5[nH]c4c21)C(=O)N(O)C3=O	-42.6% (active)	24.1%	-68% (active)	-14.8% (active)	-77.3% (active)	-67% (active)	-13.8% (active)	-93.8% (active)	-84.4% (active)	-71.1% (active)	-8.92% (active)	-85% (active)	-74.1% (active)	-99.5% (active)	-45.7% (active)		-92.6% (active)	-33.7% (active)	-78.2% (active)	
CCOC(=O)c1c(/N=C2\SC(=O)/C(=C\C(=O)OC)N2NC)sc2c1CCN(C(=O)OCC)C2	96.4%	99%	97.8%	101%	90.6%	94.7%	98.8%		109%	101%	99.9%	101%	100%	106%	96.2%	98.7%	96.9%	101%	91.7%	
CC12CCC3C4(C)COC(c5ccccc5Cl)OC4CCC3(C)C1CC(C1=CCOC1=O)O2 (stereo unspecified)	52.7%	59.5%	90.2%	44.1%	85.7%	59.4%	64.1%	-89.9% (active)	45%	83.9%	23.9%	90.6%	71.7%	80.4%	70.1%	64.3%	84.7%	49.3%	65.9%	
O=C1C2(c3ccccc3)C(c3ccccc3)=C(c3ccccc3)C1(c1ccccc1)C1CC=CC12 (stereo unspecified)	75.9%	74%	84.7%	84.4%	1.51% (active)	71.3%	78.3%	85.9%	112%	101%	69.3%	82.9%	70.7%	84.6%	91.1%	68.1%	89.3%	78.4%	95.4%	
COc1ccc2c(c1)NC1=C(C(=O)OC1)C2c1cc(OC)c2c(c1)OCO2 (stereo unspecified)	33%	34%	52.4%	4.54% (active)	43.8%	-13.1% (active)		22.3%	-56.9% (active)	-20.6% (active)	10.8%	52.7%	11.3%	28%	22.8%	6.7% (active)	6.15% (active)	71.6%	5.09% (active)	
O=[N+]([O-])c1cc(S(=O)(=O)Oc2ccccc2)ccc1Cl	30.7%	75.3%	-13.3% (active)	1.7% (active)	24.1%	14.3%	88.4%	24.1%	5.56% (active)	-81% (active)	1.22% (active)	-68.8% (active)	40.7%	35%	24.2%	28.7%		45.4%	-21.5% (active)	
CC1=C(C#N)C(=O)NC(C)C1 (stereo unspecified)	92.8%	111%	106%	107%	83.1%	107%	95.3%	97.6%	108%	111%	116%	102%	105%	107%	104%	99.9%	97.9%	102%	96.2%	
Nc1cc2c([nH]c[n+]2CC#CCCl)c(SCC#CCCl)n1	-72.2% (active)	-42.5% (active)	-66.6% (active)	-7.39% (active)	-39.7% (active)	-90.7% (active)	-7.51% (active)	-86.5% (active)	-48.5% (active)	-5.81% (active)	5.47% (active)	-46.4% (active)	-50.2% (active)	-90.5% (active)	-9.39% (active)		-75.3% (active)	-59.5% (active)	-90.9% (active)	
CCCCCCCC[C@@H](O)CC(=O)N[C@@H](CC(N)=O)C(=O)N[C@@H](CCC(N)=O)C(=O)N[C@@H](CC(=O)c1cc(C)cc(O)c1C(=O)c1c(O)cccc1O)CC(C)C	23.5%	89.1%	86.8%	23.4%	-17.8% (active)	-22.5% (active)	60.1%	11.6%	13.5%	54%	23.8%	51.3%	12.1%	-49.5% (active)	9.65% (active)	21%	-5.78% (active)	14.9%	-12.3% (active)	
COc1ccc2c(c1)[nH]c(=O)c1c3cc(OC)ccc3cn21	41.4%	30.1%	33.6%	-33% (active)	45.1%	13%	-2.59% (active)	28.7%	-14.1% (active)	0.89% (active)	25.6%	60.4%	0.629% (active)	-39.9% (active)	-3.31% (active)	-18% (active)	7.14% (active)	72.5%	25.4%	
